In PubChem BioAssay (NCI) one finds growth data, which are given here for 15 compounds.

About 83,000 compounds went through this panel and 20% of them were active in at least one assay; those are over-represented in the sample as a whole.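 Activity criterion: percent growth below 10, measured after cells in 96-well plates were exposed to a single compound concentration for 48 hours.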 Unmarked numbers belong to inactive results. Active and inactive are the calls of the source.

Test systems include T-47D breast; BT-549 breast; MDA-MB-435 melanoma; SW-620 colon; MCF7 breast; HCT-116 colon; HCC-2998 colon; KM12 colon.
What all share (assay): NCI-60 one-dose screen, 48 h (100 = growth as untreated, 0 = no growth, -100 = all killed)
What all share (settings): 10 µM unless noted

As to `COc1ccc(N=Nc2ccc(O)c(=O)cc2)cc1`, the growth with T-47D breast is -0.237% (active); in the experiment with BT-549 breast it was 22%; with MDA-MB-435 melanoma, 25.1%; in the experiment on SW-620 colon it was 21.7%; with MCF7 breast it was 5.65% (active); in the experiment on HCT-116 colon, 24.7%. The values for the growth with HCC-2998 colon and with KM12 colon were 36.2% and 18.2%, respectively.

For `COc1cc(C2CC(=O)Nc3c2c(C)nn3-c2nc3ccccc3[nH]2)c(OC)c2c1OCO2` (stereo not given), the growth in the experiment with T-47D breast was 67.2%; in the experiment on BT-549 breast it was 76%; in the experiment on MDA-MB-435 melanoma, -20.2% (active); in the experiment on SW-620 colon, 47.1%; in the experiment on MCF7 breast it was 45.3%; in the experiment with HCT-116 colon, 61.6%. Also, the growth with HCC-2998 colon was 97.5%; in the experiment with KM12 colon, 52.1%.

For the compound `CCCCCCCCn1ccc2cc(NC(=O)Cn3cc(CN4CCCC4)nn3)ccc21`, the growth was 24.1% in the experiment on T-47D breast; 70.8% with BT-549 breast; -72.2% (active) in the experiment with MDA-MB-435 melanoma; -54.8% (active) with SW-620 colon; 8.32% (active) in the experiment with MCF7 breast; 37.7% in the experiment with HCT-116 colon. Besides, the growth is -54% (active) with HCC-2998 colon and 41.8% in the experiment with KM12 colon.

For the compound `Cc1cc(Cl)ccc1Nc1nc(C(F)(F)F)ccc1C(=O)N/N=C/c1ccc(N(C)C)cc1`, the growth with T-47D breast is 37%; in the experiment on BT-549 breast, 34.9%; with MDA-MB-435 melanoma, 43.7%; in the experiment on SW-620 colon it was 15.9%; with MCF7 breast it was 10.1%; with HCT-116 colon, 19.4%. The growth with HCC-2998 colon was -37.3% (active); in the experiment with KM12 colon, 26.9%.

On to `COc1ccc(-c2nc3c(c(=O)n2C(C)=O)C(c2ccc(Cl)cc2)c2sc4c(Cl)cccc4c2O3)cc1` (stereo not given), for which the growth in the experiment on T-47D breast is 11.9%; in the experiment with BT-549 breast, -26.9% (active); in the experiment on MDA-MB-435 melanoma, 0.072% (active); in the experiment on SW-620 colon, -17.5% (active); with MCF7 breast it was 4.61% (active); in the experiment with HCT-116 colon, -58.6% (active). Besides, the growth in the experiment with HCC-2998 colon is -34.5% (active); in the experiment on KM12 colon, -8.16% (active).

As to `CNC(=O)c1cc(Oc2cccc3nc(Nc4ccc(F)c(Cl)c4)ccc23)ccn1`, the growth in the experiment with T-47D breast is 66%; with BT-549 breast, 62.9%; in the experiment with MDA-MB-435 melanoma, 60.5%; in the experiment on SW-620 colon, 20.3%; in the experiment on MCF7 breast it was 35.1%; with HCT-116 colon, 17.6%. Further, the values for the growth with HCC-2998 colon and in the experiment with KM12 colon were 101% and 63.5%, respectively.

Consider `O=C(c1ccccc1)N1N=C(c2ccccc2)CC1c1nnc2n(Cc3ccccc3)c(=O)c3c4c(sc3n12)CCCC4` (stereo not given), for which the growth was 122% in the experiment with T-47D breast; 115% with BT-549 breast; 97.9% with MDA-MB-435 melanoma; 105% in the experiment with SW-620 colon; 96.4% in the experiment on MCF7 breast; 95.1% in the experiment on HCT-116 colon. The growth in the experiment on HCC-2998 colon is 125%; with KM12 colon, 82.4%.

Consider `N#CC1=C(/N=C/c2ccccc2)Oc2c(ccc3ccccc23)C1c1ccccc1` (stereo not given), for which the growth in the experiment with T-47D breast was 49.8%; in the experiment on BT-549 breast it was 4.18% (active); with MDA-MB-435 melanoma it was -42.1% (active); with SW-620 colon, 23.9%; with MCF7 breast it was 14.6%; with HCT-116 colon, 8.77% (active). Also, the growth with HCC-2998 colon is -12.2% (active); with KM12 colon, 19.2%.

For the compound `COc1cc(/C=C/C(=O)c2ccc(Nc3nc(Nc4ccc(F)cc4)nc(Nc4ccc(Cl)cc4)n3)cc2)cc(OC)c1OC`, the growth is 61.9% in the experiment with T-47D breast; 54.8% in the experiment on BT-549 breast; 69.3% in the experiment on MDA-MB-435 melanoma; 35.3% in the experiment with SW-620 colon; 28.5% in the experiment with MCF7 breast; 22.9% in the experiment with HCT-116 colon. For the same compound, the growth in the experiment on HCC-2998 colon is -1.48% (active); in the experiment with KM12 colon it was 56%.

On to `CC1=C([Se]CC(OC(=O)[C@@H](CO)NC(=O)OC(C)(C)C)C(=O)NC(C)(C)C)C(=O)c2ccccc2C1=O` (stereo not given in full), for which the growth in the experiment on T-47D breast is -54.1% (active); in the experiment on BT-549 breast, -100% (active); in the experiment with MDA-MB-435 melanoma it was -82.4% (active); with SW-620 colon it was -85.9% (active); in the experiment with MCF7 breast, -72.6% (active); with HCT-116 colon, -100% (active). In addition, the results for the growth with HCC-2998 colon and in the experiment on KM12 colon were -89.9% (active) and -77.7% (active), respectively.

For `COc1cc(C2CC(c3cc(OC)c(OCCCOc4ccc(-n5c(/C=C/c6ccccc6)nc6ccccc6c5=O)cc4)c(OC)c3)=NO2)cc(OC)c1OC` (stereo not given), the growth in the experiment on T-47D breast is 108%; in the experiment on BT-549 breast it was 118%; in the experiment with MDA-MB-435 melanoma, 110%; in the experiment with SW-620 colon, 104%; in the experiment on MCF7 breast it was 97.4%; in the experiment on HCT-116 colon, 106%. In addition, the growth with HCC-2998 colon is 105%; in the experiment on KM12 colon, 122%.

For `COc1ccc2occ(C3=C(c4c[nH]c5ccccc45)C(=O)N(O)C3=O)c2c1`, the growth with T-47D breast was 76.1%; with BT-549 breast it was 84.2%; in the experiment on MDA-MB-435 melanoma, 96.3%; with SW-620 colon it was 89.2%; in the experiment on MCF7 breast, 82.5%; in the experiment with HCT-116 colon, 90.7%. In addition, the figures for the growth in the experiment on HCC-2998 colon and in the experiment on KM12 colon were 112% and 91.1%, respectively.

For `CC/C=C\C/C=C\C[C@H](O)C/C=C1/C(=O)C=C[C@@H]1C/C=C\CCCC(=O)O`, the growth with T-47D breast was 14.2%; in the experiment on BT-549 breast, -29.3% (active); in the experiment on MDA-MB-435 melanoma, 10.1%; with SW-620 colon, 21.4%; in the experiment with MCF7 breast, 23.6%; in the experiment on HCT-116 colon it was -61.1% (active). Further, the figures for the growth in the experiment on HCC-2998 colon and with KM12 colon were -22% (active) and 6.23% (active), respectively.

With `Cc1cc(=O)oc2c1ccc1oc(C#N)c(C)c12`, the growth in the experiment with T-47D breast is 88.6%; in the experiment with BT-549 breast, 94%; in the experiment with MDA-MB-435 melanoma it was 95.5%; in the experiment on SW-620 colon, 95.7%; with MCF7 breast it was 102%; with HCT-116 colon, 89.9%. Moreover, the values for the growth in the experiment on HCC-2998 colon and in the experiment with KM12 colon were 106% and 104%, respectively.

As to `C=C1C(=O)O[C@H]2[C@H]1CC/C(COC(=O)C(=O)c1cn(C)c3ccc(OC)cc13)=C\CC[C@@]1(C)O[C@@H]21`, the growth in the experiment on T-47D breast is -55.3% (active); in the experiment on BT-549 breast it was -79.1% (active); in the experiment on MDA-MB-435 melanoma it was -79.2% (active); with SW-620 colon, -63.6% (active); with MCF7 breast, -34.8% (active); in the experiment on HCT-116 colon, -95.1% (active). Also, the growth was -65.3% (active) in the experiment on HCC-2998 colon and -65% (active) in the experiment with KM12 colon.
